Screening results (PubChem)
Shown are actives, neighbours in structure and some others; about 1.5% of the full set was active somewhere.
IDE act – human IDE activators in live cells, primary screen, fluorescence polarization, HEK cells, FAbeta-B substrate | 340,000 compounds, 0.073% hits | FAbeta-B cleavage; 0% vehicle, 100% cell-free pure enzyme wells | activation, % at 5.96 µM;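 active means activation above the mean of all tested compounds plus 3 SD, set per screening campaign, cut at about 17% in these data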
MEX-5 binding – MEX-5 zinc finger RNA-binding disruptors – biochemical, C. elegans, fluorescence polarization, MLPCN library, primary screen; Zinc finger protein mex-5 (Caenorhabditis elegans), Q9XUB2; MEX-5/FITC-TCR2 RNA binding; hits give low values; 300,000 compounds, 0.38% hits; activity score (negative = inhibition of binding), % at 10 µM;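 active means inhibition past about -25% in most replicates, and total fluorescence under double the plate's negative control median, limit read from the data; inconclusive means replicates evenly split on the limit, or fluorescence at least double controls; inactive means too little inhibition in most replicates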;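 further: 0% = DMSO and -100% = 5 µM competing unlabeled TCR2 RNA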
MCL1-BIM inh – inhibitors of MCL1 binding to BIM-BH3, primary screen, biochemical, fluorescence polarization. Induced myeloid leukemia cell differentiation protein Mcl-1 (Homo sapiens), Q07820. 320,000 compounds, 0.68% hits. AID 2057, 2009. GST-MCL1 / FITC-Bim-BH3 fluorescence polarization. inhibition, % at 10.9 µM;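 active means inhibition above the mean inhibition of all tested compounds plus 3 SD, set per campaign, cut at about 40% in these data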;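 further: 0% = DMSO wells and 100% = unlabeled Bim-BH3 peptide control; higher means more loss of mP so more displacement of Bim peptide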
GLD-1 TGE inh – GLD-1/TGE RNA complex disruptors, primary screen, biochemical, fluorescence polarization | Female germline-specific tumor suppressor gld-1 (Caenorhabditis elegans), Q17339 | purified GLD-1 + fluorescein TGE RNA | 320,000 compounds, 0.44% hits | inhibition, % at 5.96 µM;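 active means percent inhibition above a per-plate cutoff, the plate mean of test compounds plus 3 SD, cut at about 30% in these data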;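 further: 0% = DMSO wells with GLD-1 and probe and 100% = wells lacking GLD-1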
Target sequence (Q17339 whole entry, looked up): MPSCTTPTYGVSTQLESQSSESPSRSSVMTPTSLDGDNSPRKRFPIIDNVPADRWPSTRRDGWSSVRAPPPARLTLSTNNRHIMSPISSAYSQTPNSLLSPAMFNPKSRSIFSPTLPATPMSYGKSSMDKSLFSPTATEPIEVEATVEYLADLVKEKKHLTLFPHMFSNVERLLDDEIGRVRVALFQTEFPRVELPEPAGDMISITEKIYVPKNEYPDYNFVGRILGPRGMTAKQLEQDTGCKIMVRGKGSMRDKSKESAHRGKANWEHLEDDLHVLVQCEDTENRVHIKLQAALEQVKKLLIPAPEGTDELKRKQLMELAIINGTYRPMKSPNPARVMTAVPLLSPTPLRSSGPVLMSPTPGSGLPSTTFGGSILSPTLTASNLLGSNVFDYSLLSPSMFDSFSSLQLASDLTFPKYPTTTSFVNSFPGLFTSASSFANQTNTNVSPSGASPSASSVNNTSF
Bcl-xL primary – inhibitors of human Bcl-xL, primary screen, biochemical, fluorescence polarization, HTS. GST-Bcl-xL / FITC-Bim BH3 peptide fluorescence polarization. inhibition, % at 10.9 µM. 320,000 compounds, 0.7% hits;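 active means inhibition above the mean of all tested compounds plus 3 SD, cutoff set per campaign, cut at about 30% in these data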;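 further: 0% = DMSO wells and 100% = unlabeled Bim-BH3 peptide competitor; inhibitors lower millipolarization by displacing the labeled peptide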
Target sequence (Q07817 whole entry, looked up): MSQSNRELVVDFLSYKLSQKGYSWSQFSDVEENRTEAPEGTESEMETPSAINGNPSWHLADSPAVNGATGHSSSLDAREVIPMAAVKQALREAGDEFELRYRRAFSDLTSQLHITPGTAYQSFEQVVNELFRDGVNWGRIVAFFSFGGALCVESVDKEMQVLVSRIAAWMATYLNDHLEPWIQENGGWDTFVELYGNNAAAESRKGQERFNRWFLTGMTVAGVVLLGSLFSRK
IDE inh – human IDE inhibitors in live cells, primary screen, fluorescence polarization, HEK cells, FAbetaB substrate | 320,000 compounds, 0.41% hits | FAbetaB cleavage | Insulin-degrading enzyme (Homo sapiens), P14735 | inhibition, % at 5.59 µM;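 active means percent inhibition above the average of all tested compounds plus 3 SD, set per screening campaign, cut at about 16% in these data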;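 further: IDE supplied by intact live HEK cells; FP after avidin binding of uncleaved biotin substrate so inhibition keeps polarization high; 0% = DMSO wells and 100% = 60 µM reference IDE inhibitor Ii1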
Starred values were filed as active, the others as inactive; ? = inconclusive; . = no result shown.

SMILES	IDE act	MEX-5 binding	MCL1-BIM inh	GLD-1 TGE inh	Bcl-xL primary	IDE inh
N#CCCN(C(=O)COC(=O)c1ccc(S(=O)(=O)N2CCCC2)cc1)c1cccc(Cl)c1	4.4	.	-5.5	-0.7	-4.2	5.6
Cc1[nH]c2ccccc2c1/C=C/c1cc[n+](C)cc1	-23.3	?	.	.	.	.
Cc1cc(NC(=O)COC(=O)C2=COCCO2)c([N+](=O)[O-])cc1C	2.7	-0.5	2.8	1.5	42.3*	6.6
C[C@H](CO)N1C[C@H](C)[C@@H](CN(C)S(=O)(=O)c2cccs2)Oc2c(NC(=O)C3CC3)cccc2C1=O	3.8	.	.	4.1	.	5.1
O=C(N/C(=C\c1ccco1)C(=O)N1CCOCC1)c1ccco1	4.0	-2.5	26.0	18.0	32.6*	0.6
CC(C)(C)OC(=O)NCCCC1=CC2=CC(=O)C(C)(OC(=O)c3ccc(Cl)nc3)C(=O)C2=CO1 (stereo not given)	.	?	85.3*	92.6*	80.2*	2.5
Cc1c(C(=O)Nc2ccccc2)sc2nc(-c3ccccc3)cn12	-15.3	1.2	2.4	11.7	5.6	22.6*
CCn1c(SCC(=O)N2CCCC2)nc2c1c(=O)n(C)c(=O)n2C	-4.7	-1.1	1.8	-1.2	51.8*	1.1
CCC(=O)OC1(C)C(=O)C=C2C=C(CCCCNC(=O)OC(C)(C)C)OC=C2C1=O (stereo not given)	.	-20.4	32.6	50.1*	26.2	0.7
CCSC1=N/C(=C\C=C2/Oc3ccccc3N2CC)C(=O)S1	-34.7	12.9	-140.9	-203.6	-93.9	19.8*
COC(=O)/C(C#N)=C/c1c[nH]c2ccccc12	-2.7	-1.2	0.7	3.9	3.3	1.1
COC(=O)/C(=C/c1ccco1)NC(=O)c1ccc(Br)o1	3.9	-3.6	12.9	3.4	9.2	3.4
O=C(NC1CCCC1)c1cnn2c(C(F)(F)F)cc(-c3ccc4c(c3)OCO4)nc12	18.6*	0.6	6.4	-6.5	0.1	-2.4
C/C(Cc1ccccc1)=N\NC(=O)CNC(=O)c1ccc(F)cc1	8.5	0.2	0.3	3.3	-0.1	3.8
O=C1/C(=C\c2ccc(O)cc2)SC(=S)N1c1cccnc1	-98.8	-1.0	11.7	-25.1	7.5	87.8*
CS(=O)(=O)c1ccc(-c2csc(-c3cccnc3)n2)cc1	1.7	-2.3	4.8	-2.3	31.5*	8.3
COc1ccc(NC(=O)/C=C/c2cccc(C(F)(F)F)c2)cn1	4.6	-3.7	4.4	9.2	9.5	7.5
COC(=O)C(N)Cc1ccc(O)cc1 (stereo not given)	-1.0	-0.6	0.1	-0.9	-0.7	-4.6
COc1ccc(C(=O)Nc2ccc(NC(C)=O)cc2)cc1S(=O)(=O)N1CCCC1	-1.9	.	-3.7	6.7	3.6	-0.3
O=C(O)c1cccc(Oc2ccc(C(=O)O)c([N+](=O)[O-])c2)c1	2.7	.	.	.	.	.
Oc1ccccc1/C=N/c1c(-c2ccco2)nc2ccccn12	4.1	-1.1	23.2	14.5	23.9	-0.8
Cc1oc2cc(O)ccc2c(=O)c1-c1ccccc1	-8.2	-2.5	8.7	4.8	5.5	-4.4
Cc1nc(S/C(=C/c2ccc(-c3ccc(C(=O)O)cc3)o2)C(=O)O)n[nH]1	0.8	-80.5*	15.2	-8.6	7.7	-1.4
CCOC(=O)N1CCC(NC(=O)Cn2nc(Cc3ccncc3)c3ccccc3c2=O)CC1	4.4	3.1	4.2	0.2	5.7	3.6
Cc1[nH]c(C)c(S(=O)(=O)N(Cc2ccccc2)C(C)C)c1C(=O)N1CCCC1	5.7	1.9	7.4	-6.6	0.3	3.6
SMILES	IDE act	MEX-5 binding	MCL1-BIM inh	GLD-1 TGE inh	Bcl-xL primary	IDE inh
CC(=O)c1c(C)[nH]c(C(=O)OCC(=O)N(Cc2ccccc2)C(C)(C)C)c1C	-3.1	.	.	.	.	.
O=C(NN1C(=O)/C(=C/c2cc([N+](=O)[O-])ccc2O)SC1=S)c1ccccc1O	.	-11.1	55.2*	-6.7	4.6	-3.0
O=C(CNC(=O)c1ccc(S(=O)(=O)N2CCCC2)cc1)N/N=C/c1c(Cl)cccc1Cl	-5.0	-0.2	-5.4	-4.0	3.9	18.2*
CCOc1ccc(C(=O)C[n+]2cccc3cc(C)ccc32)cc1	-0.2	-3.0	45.5*	-28.9	35.2*	-0.9
O=C1C2CC=C(Cl)CC2C(=O)N1CC1Cc2ccccc2CO1 (stereo not given)	1.2	-25.9*	21.4	25.4	26.4	1.9
CN(N=Nc1ccc([N+](=O)[O-])cc1)c1ccccc1	3.4	-58.1*	5.9	8.8	4.5	-1.7
COC(=O)C1=C(C)N=C2SC(C#N)=C(N)N2C1c1cccc(OC)c1 (stereo not given)	-2.3	-28.1*	-5.4	-0.2	0.4	2.9
COc1ccc2c3c([nH]c2c1)C1CC2C(CC(O)C(OC)C2C(=O)O)CN1CC3 (stereo not given)	7.6	-34.6*	40.6*	-2.6	40.0*	3.2
Cc1cc(C)c(NC(=O)c2cccs2)c(C)c1NC(=O)c1cccs1	3.4	2.0	7.1	2.9	4.5	2.5
CC(OC(=O)Cn1[nH]c(=O)c2ccccc2c1=O)C(=O)Nc1ccc(F)cc1Cl (stereo not given)	0.6	-0.3	-4.1	-4.2	-3.1	11.3
Cc1cc(C)n(-c2ccnc3cc(Cl)ccc23)n1	1.2	1.6	-1.7	-0.1	3.9	-0.9
CCCOc1cc(N(CC)CC)ccc1/C=C(/C#N)c1nc2ccc(C)cc2[nH]1	-101.9	-4.3	-83.1	-42.0	-48.5	105.0*
COc1ccc(-n2c(=O)/c(=C\c3cccs3)s/c2=C(/C#N)C(=O)NCCN2CCOCC2)cc1	-1.8	-10.9	-36.4	-5.2	-20.6	5.5
COc1ccccc1C(=O)Nc1ccnn1C1CCN(C(C)CSC)CC1 (stereo not given)	0.2	-25.6*	45.1*	12.7	41.5*	-1.8
Cc1nnc(C)n1/N=C/c1c(O)ccc2ccccc12	1.9	-16.5	-6.7	3.4	2.3	-0.2
COc1cccc(N2C(=O)[C@H]3C(C(=O)c4cnccn4)=NN[C@H]3C2=O)c1	.	-6.4	34.6	2.7	36.8*	3.4
C=CCn1c(=O)/c(=C\c2ccsc2)s/c1=C(/C#N)C(=O)NCCN1CCOCC1	1.8	-45.7*	-7.7	-0.7	-0.5	-0.9
COC(=O)CCCC1=CC2=CC(=O)C(C)(O)C(=O)C2=CO1 (stereo not given)	.	-38.7*	29.9	23.8	22.6	10.0
